Inconclusive results are not listed. Calls of active or inactive are those of the source. Unless noted, the call rests on the fitted dose curve; in most records, active means well fitted curve in the direction sought with a large enough effect in the repeat runs; inconclusive means weak or mixed curves; inactive means no such curve, though single readings can be large; an effect the other way counts as inactive or inconclusive.
Tests used:
[1] = qHTS assay to identify small molecule antagonists of the glucocorticoid receptor (GR) signaling pathway - cell viability counter screen (AID 720693); conditions: GR-bla HeLa viability, CellTiter-Glo luminescence, 18 h, with 5 nM dexamethasone present; series mostly up to 58.5 µM; further: nearly all actives have a fitted effect of over 55% in size
[2] = qHTS assay for identifying genotoxic compounds that show differential cytotoxicity against isogenic chicken DT40 cell lines with known DNA damage response pathways - wild type cell line (AID 743012); conditions: DT40 wild type chicken cells viability, CellTiter-Glo, 40 h; series mostly up to 68.4 µM; further: nearly all actives have a fitted effect of over 60% in size; further: potency means the concentration at half of the fitted maximal effect
Method in brief: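 Wild-type DT40 cells (300/well) exposed to compounds for 40 hours at 37 C/5% CO2. Viability read by CellTiter-Glo luminescence after 30 min at room temperature.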

[3] = qHTS assay for identifying genotoxic compounds that show differential cytotoxicity against isogenic chicken DT40 cell lines with known DNA damage response pathways - Rev3 mutant cell line (AID 743014); conditions: chicken DT40 Rev3-/- viability, CellTiter-Glo, 40 h; series mostly up to 68.4 µM; further: nearly all actives have a fitted effect of over 55% in size; further: potency means the concentration at half of the fitted maximal effect
[4] = qHTS assay for identifying genotoxic compounds that show differential cytotoxicity against isogenic chicken DT40 cell lines with known DNA damage response pathways - Rad54/Ku70 mutant cell line (AID 743015); conditions: DT40 Rad54/Ku70 mutant viability, CellTiter-Glo, 40 h; series mostly up to 66.8 µM; further: nearly all actives have a fitted effect of over 60% in size; further: potency means the concentration at half of the fitted maximal effect
[5] = qHTS assay to identify small molecule antagonists of the androgen receptor (AR) signaling pathway - cell viability counter screen (AID 743033; further: nearly all actives have a fitted effect of over 45% in size); conditions: AR-bla HEK293 viability, CellTiter-Glo luminescence, 16 h; series mostly up to 58.5 µM
[6] = qHTS assay to identify small molecule antagonists of the androgen receptor (AR) signaling pathway using the MDA cell line - cell viability counter screen (AID 743041; further: nearly all actives have a fitted effect of over 45% in size); conditions: MDA-kb2 viability, CellTiter-Fluor, 16 h, cells co-treated with R1881 androgen agonist; series mostly up to 70.3 µM
Method in brief: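 Viability counter screen run alongside the AR antagonist reporter: cells seeded 5 h before compound, R1881 added, 16 h incubation at 37C without CO2, fluorescent CellTiter-Fluor signal quantified.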

[7] = target: Androgen receptor (Homo sapiens) (UniProt P10275); assay: qHTS assay to identify small molecule agonists of the androgen receptor (AR) signaling pathway (AID 743036; active means well fitted activation curve with a large enough effect in the signal ratio in the repeat runs, with a control signal flat, not every such curve was filed as active; the % refers to the signal ratio); conditions: HEK293 AR-UAS-bla GripTite, beta-lactamase FRET ratio, 16 h; series mostly up to 62.4 µM
Androgen receptor (Homo sapiens), sequence (P10275 whole entry, looked up): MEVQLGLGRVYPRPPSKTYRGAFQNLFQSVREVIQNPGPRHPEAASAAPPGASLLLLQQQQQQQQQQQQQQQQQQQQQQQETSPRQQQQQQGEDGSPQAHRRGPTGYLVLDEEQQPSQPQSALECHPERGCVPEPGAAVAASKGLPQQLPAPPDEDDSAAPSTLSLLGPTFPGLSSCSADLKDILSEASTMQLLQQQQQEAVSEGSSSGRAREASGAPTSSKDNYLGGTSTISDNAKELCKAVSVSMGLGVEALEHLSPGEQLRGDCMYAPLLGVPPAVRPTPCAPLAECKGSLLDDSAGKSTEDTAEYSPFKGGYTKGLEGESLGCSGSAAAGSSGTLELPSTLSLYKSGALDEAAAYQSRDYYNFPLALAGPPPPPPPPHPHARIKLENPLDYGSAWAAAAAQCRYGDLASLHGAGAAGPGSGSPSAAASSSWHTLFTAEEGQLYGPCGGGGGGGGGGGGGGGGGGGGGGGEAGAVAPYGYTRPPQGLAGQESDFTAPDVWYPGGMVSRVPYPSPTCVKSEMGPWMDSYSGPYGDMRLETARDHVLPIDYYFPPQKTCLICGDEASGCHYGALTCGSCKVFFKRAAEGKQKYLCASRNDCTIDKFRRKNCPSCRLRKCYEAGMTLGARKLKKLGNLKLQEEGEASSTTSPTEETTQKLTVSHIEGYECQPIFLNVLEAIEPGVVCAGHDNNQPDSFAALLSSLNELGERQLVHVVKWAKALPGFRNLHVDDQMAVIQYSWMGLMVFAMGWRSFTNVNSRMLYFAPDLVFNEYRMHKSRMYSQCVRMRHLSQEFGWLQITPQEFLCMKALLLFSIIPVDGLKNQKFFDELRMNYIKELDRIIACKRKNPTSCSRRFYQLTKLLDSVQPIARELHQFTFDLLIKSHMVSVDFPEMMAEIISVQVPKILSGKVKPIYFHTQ
Method in brief: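 Agonist activity was scored by beta-lactamase reporter fluorescence in stably transfected HEK293 cells exposed to compounds for 16 h at 37C and 5% CO2. Substrate loading took 2 h at room temperature.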

[8] = target: Androgen receptor (Homo sapiens) (UniProt P10275); assay: qHTS assay to identify small molecule agonists of the androgen receptor (AR) signaling pathway using the MDA cell line (AID 743040; further: nearly all actives have a fitted effect of over 20% in size); conditions: MDA-kb2 AR-luc cells, MMTV luciferase, 16 h, active compounds read high; series mostly up to 70.3 µM
Method in brief: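 Luminescence from ONE-Glo, read after 30 min at room temperature, reflects MMTV-driven luciferase in MDA-kb2 cells (AR- and GR-responsive). Treatment lasted 16 h at 37C, 0% CO2.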

[9] = target: Androgen receptor (Homo sapiens) (UniProt P10275); assay: qHTS assay to identify small molecule antagonists of the androgen receptor (AR) signaling pathway using the MDA cell line (AID 743042; further: nearly all actives have a fitted effect of over 55% in size); conditions: MDA-kb2 AR-luc, MMTV luciferase, R1881 antagonist, 16 h; series mostly up to 70.3 µM
Method in brief: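 MDA-kb2 cells (human breast carcinoma, stably carrying an MMTV-luciferase reporter responsive to AR and GR) were plated at 3,000 cells/well and preincubated 5 hr at 37C, then given compound plus R1881 agonist for 16 h. ONE-Glo luminescence was read.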

[10] = qHTS assay to identify small molecule antagonists of the thyroid receptor (TR) signaling pathway - cell viability counter screen (AID 743064); conditions: GH3.TRE-Luc viability, CellTiter-Fluor, 24 h; series mostly up to 70.3 µM; further: nearly all actives have a fitted effect of over 50% in size
Method in brief: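 Same-well viability check: GH3.TRE-Luc cells stimulated with 1 nM T3 alongside test compound for 23.5 h, followed by CellTiter-Fluor fluorescence.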

Measured: Potency

CC(C)(O)c1ccc(C(C)(C)O)cc1
inactive: [1] | [2] | [3] | [4] | [5] | [6]

c1coc(Cn2cccc2)c1
inactive: [1] | [2] | [3] | [4] | [5] | [6]

O=C1c2ccccc2C(=O)N1CO
inactive: all assays above

CC1(C)CC(N)CC(C)(C)N1
inactive: [1] | [2] | [3] | [4] | [5] | [6]

Cc1ccc2cccnc2c1
inactive: all assays above

CCCCCCCCS(=O)(=O)O
inactive: [1] | [2] | [3] | [4] | [5] | [6]

CN1CCN(C(=O)C2CCCCC2)CC1
inactive: [1] | [2] | [3] | [4] | [5] | [6]

C/C(Cl)=C/CCl
not listed: [8]
inactive: all other assays above

Cc1ccc(O)c([N+](=O)[O-])c1
inactive: [1] | [2] | [3] | [4] | [5] | [6]

Cc1cc(C)c(C)c(C)c1
inactive: [1] | [2] | [3] | [4] | [5] | [6]

CC(CC(=O)Cl)CC(C)(C)C (stereo not given)
inactive: [1] | [2] | [3] | [4] | [5] | [6]

CC(O)C(CO)C(C)O (stereo not given)
not listed: [10]
inactive: all other assays above

N#CC1(N)CCCCC1
inactive: [1] | [2] | [3] | [4] | [5] | [6]

COC(=O)c1c(C)cc(O)c(C)c1O
active: [2] 61.1 µM | [3] 54.5 µM | [4] 61.1 µM
inactive: [1] | [5] | [6]

NNC(=O)OCc1ccccc1
not listed: [10]
inactive: all other assays above

CC(C)CC(O)Cc1ccccc1 (stereo not given)
inactive: all assays above

CCCCN(CCCC)CCCCCCN(CCCC)CCCC
inactive: [1] | [2] | [3] | [4] | [5] | [6]

C=CCCCCCCCCCCCCCC
inactive: [1] | [2] | [3] | [4] | [5] | [6]

N#Cc1ccccc1C#N
inactive: all assays above

CCC(C)(C)C
inactive: [1] | [2] | [3] | [4] | [5] | [6]

CC(C)OC(=O)C(C(=O)OC(C)C)=C1SC=CS1
active: [2] 23.7 µM | [3] 26.6 µM | [4] 23.7 µM
not listed: [10]
inactive: all other assays above

CC(O)CCCCn1c(=O)c2c(ncn2C)n(C)c1=O (stereo not given)
inactive: [1] | [2] | [3] | [4] | [5] | [6]

CCOC(=O)CC(C(C)=O)C(C)=O
inactive: [1] | [2] | [3] | [4] | [5] | [6]

C=CC(C)(CCC=C(C)C)OC(=O)C(C)C (stereo not given)
inactive: [1] | [2] | [3] | [4] | [5] | [6]

C/C=C(\C)C(=O)OC/C=C(\C)CCC=C(C)C
inactive: [1] | [2] | [3] | [4] | [5] | [6]

COC(=O)c1ccccc1Cl
inactive: [1] | [2] | [3] | [4] | [5] | [6]

N[C@H]1C(O)O[C@H](CO)[C@@H](O)[C@@H]1O (stereo not given in full)
not listed: [10]
inactive: all other assays above

CC/C=C\CCOC(=O)c1ccccc1
inactive: all assays above

CC1(C)S[C@@H]2[C@H](NC(=O)Cc3ccccc3)C(=O)N2[C@H]1C(=O)O (tested in a mixture with another compound)
inactive: [1] | [2] | [3] | [4] | [5] | [6]

Nc1cc(S(=O)(=O)O)ccc1O
not listed: [10]
inactive: all other assays above

C=COCCCCO
inactive: [1] | [2] | [3] | [4] | [5] | [6]

CCCCNCC
inactive: [1] | [2] | [3] | [4] | [5] | [6]

COc1cc(OC)cc(OC)c1
inactive: all assays above

Cc1ccc(N)nc1
not listed: [10]
inactive: all other assays above

O=C(OOC(=O)c1ccccc1)c1ccccc1
not listed: [7] | [8] | [9]
inactive: all other assays above

O=C(O)/C=C(\CC(=O)O)C(=O)O
inactive: [1] | [2] | [3] | [4] | [5] | [6]

C/C=C/C(=O)CCCC
not listed: [7] | [8] | [9]
inactive: all other assays above

CCCCC(CC)CCC(CC(C)C)OS(=O)(=O)O (stereo not given)
not listed: [7] | [8] | [9]
inactive: all other assays above

Cc1cc(N)no1
not listed: [7] | [8] | [9]
inactive: all other assays above

CC(=O)Nc1ccc(OCCOCCOc2ccc(NC(C)=O)cc2)cc1
not listed: [7] | [8] | [9]
inactive: all other assays above

CCCOc1ccc(C(=O)OCCN(CC)CC)cc1N
inactive: [1] | [5] | [6] | [10]
active: [2] 9.44 µM | [3] 6.68 µM | [4] 13.3 µM

Cc1ccc2ccccc2n1
not listed: [7] | [8] | [9]
inactive: all other assays above

CC(=O)SCC(CC(=O)c1ccc(C)cc1)C(=O)O (stereo not given)
not listed: [7] | [8] | [9]
inactive: all other assays above

CCCC(C)C(O)CC (stereo not given)
not listed: [7] | [8] | [9]
inactive: all other assays above

O=P(O)(O)C(O)(Cc1cccnc1)P(=O)(O)O
not listed: [7] | [8] | [9]
inactive: all other assays above

CC[N+](C)(CC)CC
not listed: [7] | [8] | [9]
inactive: all other assays above

N=C(N)N1CCc2ccccc2C1
not listed: [7] | [8] | [9]
inactive: all other assays above

CC/C=C/CCCCCCCCCCOC(C)=O
active: [3] 43.3 µM
not listed: [7] | [8] | [9]
inactive: all other assays above

Cc1ccc(Br)cc1
not listed: [7] | [8] | [9]
inactive: all other assays above

C=CCn1cc[n+](C)c1
not listed: [7] | [8] | [9]
inactive: all other assays above

OCCC(F)(F)C(F)(F)C(F)(F)C(F)(F)C(F)(F)C(F)(F)F
not listed: [7] | [8] | [9]
inactive: all other assays above

CCCCc1ccc(Cl)cc1
not listed: [7] | [8] | [9]
inactive: all other assays above

CC(C)(C)C(=O)CCc1ccc(Cl)cc1
not listed: [7] | [8] | [9]
inactive: all other assays above

CCCCN1C(=O)c2ccccc2C1=O
inactive: [1] | [2] | [3] | [4] | [5] | [6]

CCCCCCCCOCCC#N
not listed: [7] | [8] | [9]
inactive: all other assays above

CCC(C)SSC(C)CC (stereo not given)
not listed: [7] | [8] | [9]
inactive: all other assays above

CCCC[O][Al]([O]CCCC)[O]CCCC
not listed: [7] | [8] | [9]
inactive: all other assays above

CC(C)(C)OC(=O)c1ccccc1C(=O)O
not listed: [7] | [8] | [9]
inactive: all other assays above

Reference: PubChem BioAssay (Tox21)
